Laboratory results reported in PubChem BioAssay (Tox21).
Inconclusive results are not listed. Activity calls are given as the source filed them. Calls come from the whole dose curve; as a rule, active = well fitted curve in the direction sought with a large enough effect in the repeat runs; inconclusive = weak or mixed curves; inactive = no such curve, though single readings can be large; an effect the other way counts as inactive or inconclusive. Positions of bridges follow the written chain, without caps; N, C: chain ends. Non-standard residues stand in square brackets, D forms with d. Residues, ends and D or L forms follow the SMILES beside them. hArg = N=C(N)NCCCC[C@H](N)C(=O)O; Mpa = O=C(O)CCS

Tests used:
[1] = qHTS RealTime-Glo MT Cell Viability Assay in HepG2 cells - 24 hour (AID 1224867); note: nearly all actives have a fitted effect of over 50% in size
How it was run: (§1)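 Viability was tracked continuously by NanoLuc luminescence from prosubstrate reduced by living HepG2 cells, at successive time points over 40 h of compound exposure. Cells with reagent were preincubated 5 h at 37 °C before compound addition.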

[2] = qHTS RealTime-Glo MT Cell Viability Assay in HEK293 cells - 32 hour (AID 1224868); note: top concentration of the series differs between compounds; nearly all actives have a fitted effect of over 50% in size
How it was run: (§2)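 Viability tracked continuously by luminescence as live cells reduce a prosubstrate for NanoLuc; HEK293 cells preincubated 5 h, compound-treated at 37 C, and read at 0, 8, 16, 24, 32 and 40 h.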

[3] = A CellTox Green Cytotoxicity Assay to monitor cytotoxicity in HEK293 cells - 0 hour (AID 1224869); note: nearly all actives have a fitted effect of over 50% in size
How it was run: (§3)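 HEK293 cells premixed with CellTox Green dye were seeded at 600 cells/well and left 5 h at 37 C/5% CO2 before pin transfer of 23 nL compound in DMSO. Fluorescence from dye bound to dead-cell DNA was read during 40 h treatment.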

[4] = A CellTox Green Cytotoxicity Assay to monitor cytotoxicity in HEK293 cells - 40 hour (AID 1224871); note: nearly all actives have a fitted effect of over 45% in size
How it was run: as §3

[5] = qHTS RealTime-Glo MT Cell Viability Assay in HEK293 cells - 16 hour (AID 1224872); note: top concentration of the series differs between compounds; nearly all actives have a fitted effect of over 50% in size
How it was run: as §2

[6] = qHTS RealTime-Glo MT Cell Viability Assay in HepG2 cells - 8 hour (AID 1224873); note: nearly all actives have a fitted effect of over 55% in size
How it was run: (§4)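 HepG2 cells (600/well) mixed with RealTime-Glo MT reagent, settled 5 h at 37 C/5% CO2 before compound addition. Nonlytic NanoLuc luminescence from viable-cell prosubstrate reduction read repeatedly during 40 h treatment at 37 C.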

[7] = qHTS RealTime-Glo MT Cell Viability Assay in HEK293 cells - 40 hour (AID 1224874); conditions: RealTime-Glo luminescence; max response: stronger effect = lower value; note: nearly all actives have a fitted effect of over 50% in size
How it was run: (§5)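 HEK293 cells mixed with RealTime-Glo reagents (NanoLuc plus cell-permeant prosubstrate) at 600 cells/well, preincubated 5 h at 37 C/5% CO2, then given 23 nL compound in DMSO. Nonlytic luminescence from viable cells was read at 0, 8, 16, 24, 32 and 40 h.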

[8] = A CellTox Green Cytotoxicity Assay to monitor cytotoxicity in HEK293 cells - 24 hour (AID 1224875); note: series mostly up to about 77 µM; nearly all actives have a fitted effect of over 45% in size
How it was run: as §3

[9] = A CellTox Green Cytotoxicity Assay to monitor cytotoxicity in HepG2 cells - 16 hour (AID 1224876); note: nearly all actives have a fitted effect of over 45% in size
How it was run: (§6)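 HepG2 cells were seeded together with the CellTox Green dye at 600 cells/well, left 5 h at 37 C/5% CO2, then given compounds in DMSO. Fluorescence from dye bound to dead-cell DNA was read repeatedly over 40 h of treatment at 37 C.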

[10] = A CellTox Green Cytotoxicity Assay to monitor cytotoxicity in HepG2 cells - 24 hour (AID 1224878); note: nearly all actives have a fitted effect of over 45% in size
How it was run: as §6

[11] = A CellTox Green Cytotoxicity Assay to monitor cytotoxicity in HepG2 cells - 40 hour (AID 1224879); note: nearly all actives have a fitted effect of over 40% in size
How it was run: as §6

[12] = qHTS RealTime-Glo MT Cell Viability Assay in HEK293 cells - 0 hour (AID 1224880)
How it was run: as §5

[13] = A CellTox Green Cytotoxicity Assay to monitor cytotoxicity in HEK293 cells - 32 hour (AID 1224881); note: nearly all actives have a fitted effect of over 40% in size
How it was run: as §3

[14] = A CellTox Green Cytotoxicity Assay to monitor cytotoxicity in HepG2 cells - 0 hour (AID 1224882); note: nearly all actives have a fitted effect of over 35% in size
How it was run: as §6

[15] = A CellTox Green Cytotoxicity Assay to monitor cytotoxicity in HepG2 cells - 32 hour (AID 1224883); note: nearly all actives have a fitted effect of over 50% in size
How it was run: as §6

[16] = A CellTox Green Cytotoxicity Assay to monitor cytotoxicity in HEK293 cells - 8 hour (AID 1224884); note: nearly all actives have a fitted effect of over 35% in size
How it was run: as §3

[17] = qHTS RealTime-Glo MT Cell Viability Assay in HepG2 cells - 16 hour (AID 1224885); note: nearly all actives have a fitted effect of over 50% in size
How it was run: as §1

[18] = qHTS RealTime-Glo MT Cell Viability Assay in HEK293 cells - 24 hour (AID 1224886)
How it was run: as §2

[19] = qHTS RealTime-Glo MT Cell Viability Assay in HepG2 cells - 32 hour (AID 1224877); note: nearly all actives have a fitted effect of over 55% in size
How it was run: as §1

[20] = qHTS RealTime-Glo MT Cell Viability Assay in HepG2 cells - 40 hour (AID 1224870); note: nearly all actives have a fitted effect of over 50% in size
How it was run: as §4
% is set by controls: 0 for no effect and ±100 for the full control effect.

CC1(C)Oc2ccc(C#N)cc2[C@@H](N2CCCC2=O)[C@@H]1O
inactive: outcome [1] | Potency [2] | Potency [3] | Potency [4] | Potency [5] | outcome [6] | max response [7] 2.51% | Potency [8] | Potency [9] | Potency [10] | Potency [11] | Potency [12] | Potency [13] | Potency [14] | Potency [15] | Potency [16] | outcome [17] | Potency [18]

CC(C)c1ccc(C=O)cc1
inactive: outcome [1] | Potency [2] | Potency [3] | Potency [4] | Potency [5] | outcome [6] | max response [7] 13.2% | Potency [8] | Potency [9] | outcome [19] | Potency [10] | Potency [11] | Potency [12] | Potency [13] | Potency [14] | Potency [15] | Potency [16] | outcome [17] | Potency [18]

CCCCOCC(C)O (configuration not stated)
inactive: outcome [1] | Potency [2] | Potency [3] | Potency [4] | Potency [5] | outcome [6] | max response [7] 10.5% | Potency [8] | Potency [9] | outcome [19] | Potency [10] | Potency [11] | Potency [12] | Potency [13] | Potency [14] | Potency [15] | Potency [16] | outcome [17] | Potency [18]

COC(=O)c1cc(Cl)cc(Cl)c1
inactive: outcome [1] | Potency [2] | Potency [3] | Potency [4] | Potency [5] | outcome [6] | max response [7] -0.635% | Potency [9] | outcome [19] | Potency [10] | Potency [11] | Potency [12] | Potency [13] | Potency [14] | Potency [15] | Potency [16] | outcome [17] | Potency [18]

NC(=O)[C@@H]1CSSCCC(=O)N[C@@H](CCCCN=C(N)N)C(=O)NCC(=O)N[C@@H](CC(=O)O)C(=O)N[C@@H](Cc2c[nH]c3ccccc23)C(=O)N2CCC[C@H]2C(=O)N1 ([Mpa][hArg]GDWPC-NH2; disulfide 1-7)
inactive: outcome [1] | Potency [3] | outcome [20] | Potency [4] | Potency [5] | outcome [6] | max response [7] 0% | Potency [8] | Potency [9] | outcome [19] | Potency [10] | Potency [11] | Potency [12] | Potency [13] | Potency [14] | Potency [15] | Potency [16] | outcome [17] | Potency [18]

Nc1nnnn1-c1ccccc1
inactive: outcome [1] | Potency [2] | Potency [3] | Potency [4] | Potency [5] | outcome [6] | Potency [8] | Potency [12] | Potency [13] | Potency [14] | Potency [16] | outcome [17] | Potency [18]

O=C1CCC(=O)N1Cl
inactive: outcome [1] | Potency [3] | outcome [20] | Potency [4] | Potency [5] | outcome [6] | max response [7] 7.58% | Potency [8] | Potency [9] | outcome [19] | Potency [10] | Potency [11] | Potency [12] | Potency [13] | Potency [14] | Potency [15] | Potency [16] | outcome [17] | Potency [18]

CCCCCC/C=C/C(=O)OC
inactive: outcome [1] | Potency [2] | Potency [3] | outcome [20] | Potency [5] | outcome [6] | outcome [19] | Potency [12] | Potency [16] | outcome [17] | Potency [18]

CC(N)CCCC(C)(C)O (configuration not stated)
inactive: outcome [1] | Potency [2] | Potency [3] | Potency [4] | Potency [5] | outcome [6] | max response [7] 10% | Potency [8] | Potency [9] | outcome [19] | Potency [10] | Potency [11] | Potency [12] | Potency [13] | Potency [14] | Potency [15] | Potency [16] | outcome [17] | Potency [18]

CCCC(=O)OCCC(C)CCC=C(C)C (configuration not stated)
inactive: outcome [1] | Potency [3] | outcome [20] | Potency [4] | Potency [5] | outcome [6] | max response [7] 0.963% | Potency [8] | Potency [9] | outcome [19] | Potency [10] | Potency [11] | Potency [13] | Potency [14] | Potency [15] | Potency [16] | outcome [17] | Potency [18]

CCCCOC(=O)C(C)O (configuration not stated)
inactive: outcome [1] | Potency [2] | Potency [3] | Potency [4] | Potency [5] | outcome [6] | max response [7] 11.1% | Potency [8] | Potency [9] | outcome [19] | Potency [10] | Potency [11] | Potency [12] | Potency [13] | Potency [14] | Potency [15] | Potency [16] | outcome [17] | Potency [18]

CCC(=O)c1c(O)cc(O)cc1O
inactive: outcome [1] | Potency [2] | Potency [3] | outcome [20] | Potency [5] | outcome [6] | max response [7] 11.1% | Potency [8] | Potency [9] | outcome [19] | Potency [10] | Potency [11] | Potency [12] | Potency [14] | Potency [15] | Potency [16] | outcome [17] | Potency [18]

CN(C)C(C)(C)CO
inactive: outcome [1] | Potency [2] | Potency [3] | Potency [4] | Potency [5] | outcome [6] | Potency [8] | Potency [9] | outcome [19] | Potency [10] | Potency [11] | Potency [12] | Potency [13] | Potency [14] | Potency [15] | Potency [16] | outcome [17] | Potency [18]

C[C@H]1[C@@H](c2ccccc2)NC(=O)N1C
inactive: outcome [1] | Potency [3] | outcome [20] | Potency [4] | Potency [5] | outcome [6] | max response [7] -8.69% | Potency [8] | Potency [9] | outcome [19] | Potency [10] | Potency [11] | Potency [12] | Potency [13] | Potency [14] | Potency [15] | Potency [16] | outcome [17] | Potency [18]

Cn1c(=O)c2c(ncn2CCO)n(C)c1=O
inactive: outcome [1] | Potency [2] | Potency [3] | Potency [4] | outcome [6] | max response [7] 3.56% | Potency [12] | Potency [13] | Potency [16] | outcome [17] | Potency [18]

O=C(Cl)c1ccccc1[N+](=O)[O-]
inactive: outcome [1] | Potency [2] | Potency [3] | Potency [4] | Potency [5] | outcome [6] | max response [7] 9.73% | Potency [8] | Potency [9] | outcome [19] | Potency [10] | Potency [11] | Potency [12] | Potency [13] | Potency [14] | Potency [15] | Potency [16] | outcome [17] | Potency [18]
